Out of some 300,000 compounds screened, about 65 (0.02%) were called active. The sample holds actives, similar compounds and a random draw of the others, so the mix is not that of the screen.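 Rule for the calls: active = lowest replicate activity score at least 50, where 100 means six control SD above control mean; inconclusive = lowest score under 50 but half or more replicates reach 50; inactive = the rest.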
assay: perturbers of mRNA poly(A) processing – luminescence, S. cerevisiae, primary screen (AID 1875);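 note: yeast exposed to compound for 9 h at 30 °C; higher score means more reporter readthrough which indicates perturbed polyadenylation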; conditions: S. cerevisiae SKY197-pL101 polyadenylation reporter, beta-gal luminescence; at 12 µM; active compounds read high; efflux-impaired pdr1/pdr3 knockout yeast; score 100 = 6 SD above DMSO

Activity score, inactive:
O=C(NCCc1ccccc1)C1CCC(Cn2c(=O)c3ccccc3n(Cc3cccnc3)c2=O)CC1 (configuration not stated) -5.99%
CCn1c(Cc2ccc(OC)cc2)nnc1SCC(=O)Nc1ccc(N2CCOCC2)cc1 -14.5%
COc1ccccc1OCC(=O)Nc1ccccc1C(=O)NC1CC1 -4.06%
Cc1cc(C)c(OCC(=O)N(Cc2cccs2)C2CCS(=O)(=O)C2)c(C)c1 (configuration not stated) 21.1%
O=C(COC(=O)Cc1ccccc1F)NNC(=O)c1ccc(Cl)cc1 0.16%
COc1cc(CNc2ncn[nH]2)ccc1OCc1ccccc1C 5.71%
O=C1CSc2ccc(S(=O)(=O)NCc3ccccc3)cc2N1 3.02%
NC(=O)c1oc2ccccc2c1NC(=O)CS(=O)(=O)c1ccccc1 13.3%
Cn1c(N)c(C(=O)COC(=O)/C=C/c2ccc(OC(F)F)cc2)c(=O)n(C)c1=O 0.664%
CC1(C)CCSC(/C=C/c2ccccc2)=N1 6.99%
CC(C)(C)C(=O)NC1CC2CCCC(C1)N2C(=O)Nc1ccccc1F (configuration not stated) 0.739%
Cc1ccccc1N1C(=O)C(Oc2ccc(Cl)cc2)C1CNCC1CCCO1 (configuration not stated) -13.7%
CCOC(=O)N1CCN(CC(=O)n2c(C)c(C)c3ccccc32)CC1 -9.64%
CS(=O)(=O)N(CC(=O)N1CCc2ccccc2C1)c1ccc(Br)cc1 -7.16%
COc1ccc(NC(=O)C/C(C)=N/NC(=O)c2cnccn2)cc1Cl 4.46%
CC(C)c1ccc(OCC(O)CN2CCN(c3ccccn3)CC2)cc1 (configuration not stated) -11.9%
COc1ccc(S(=O)(=O)c2c[nH]c(=S)[nH]c2=O)cc1Cl 11.8%
CCC(Cc1ccccc1)NC(=O)C1CCCCC1 (configuration not stated) 15.5%
Cc1nnc(SC(C)C(=O)Nc2ccc(S(=O)(=O)NC3CCCCC3)cc2)s1 (configuration not stated) -4.69%
COc1ccc(/C=C2\SC(=S)N(CCC(=O)Nc3ccccn3)C2=O)cc1OC 14.3%
N#Cc1ccc(S(=O)(=O)NCC(=O)OCC(=O)NCCc2ccccc2)cc1 3.63%
COc1cccc(NC(=O)Cn2c3ccc(F)cc3c3nc4n(c(=O)c32)CCS4)c1 -13.2%
CC1CN(C(=O)COC(=O)c2cccc(NS(=O)(=O)c3ccccc3)c2)CC(C)O1 (configuration not stated) 2%
CN(Cc1nc(-c2cnccn2)no1)Cc1n[nH]c2c1CCCCC2 -15.8%
Cc1c(Br)cc(C(=O)N2CCCCCC2)c(C)c1C -12.8%
O=C1OCC2=C1C(c1ccccc1)CC(=O)N2c1cccc(F)c1 (configuration not stated) 19.6%
CC(C)CCNC(=O)c1cccnc1Sc1ccccc1 -10.2%
Cc1[nH]n(C(N)=S)c(=O)c1N=Nc1ccc(Cl)cc1Cl -14.2%
O=C(C1CCN(c2nnc(-n3cccc3)s2)CC1)N1CCc2ccccc2C1 9.11%
O=C(NC(Cc1ccccc1)C(=O)N1CCCC(C(F)(F)F)C1)c1ccccc1 (configuration not stated) 5.98%
CCCC[C@@H]1CN=C(N)N1CCCC 6.9%
Cc1ccc(NC(=O)CSCC(=O)Nc2sccc2C#N)cc1 11.2%
COCCNC(=S)N1CCN(C)CC1 -14.8%
O=C(CSc1ccccn1)Nc1nc2c(ccc3ccccc32)s1 -14.3%
CC1CCN(CCCn2c(SCC(=O)NC3CCCC3)nc3ccccc3c2=O)CC1 -3.59%
Cc1ccc(-c2cc(C(=O)NCc3cn(C)nc3C)c3cc(Br)ccc3n2)cc1 2.61%
CCOc1ccc2sc(NS(=O)(=O)c3ccc(N)cc3)nc2c1 -8.96%
COc1ccc2oc(=N)c(C(=O)Nc3ccc(Br)cc3)cc2c1 0.299%
COc1cc(NC(=O)c2cncc(-c3ccc(C#N)cc3)c2)cc(C(=O)Nc2cccc(C(F)(F)F)c2)c1 -7.7%
CCc1ccc2nc3sc(C(=O)Nc4nnc(CC)s4)c(N)c3cc2c1 34.8%
CCc1c(C)nc2c(OC)cccc2c1Cl -37.6%
CCCCn1c(N)c(N(CCOC)C(=O)c2oc3ccc(OC)cc3c2C)c(=O)[nH]c1=O -1.46%
CC1C(=O)NC(=O)C1c1ccccc1 (configuration not stated) -10.6%
Cc1ccc(Cl)cc1N1CCN(C(=O)c2cccc3c(=O)c(C)c(-c4ccccc4)oc23)CC1 5.32%
COc1ccc(N2CCN(CCNC(=O)c3nnc(Cc4c(F)cccc4Cl)o3)CC2)cc1 -12.7%
COc1cccc(COC(=O)C2CCN(S(=O)(=O)c3ccc(Cl)cc3)CC2)c1OC 10.3%
Cc1ccc(C(=O)NC2CCCC(C)C2C)cc1S(=O)(=O)N1CCCCC1 (configuration not stated) 0.169%
CN(CCOc1ccccc1)Cc1nc2cc(Cl)ccc2c(=O)[nH]1 6.63%
O=C(O)Cn1c(Cc2ccccc2)nc2ccccc21 -5.1%
COc1ccc(CNC(=O)c2ccc(Br)s2)cc1OC 6.38%
COc1ccc(/C=N/Nc2nc(-c3ccc(C)cc3)c(C#N)c(=O)[nH]2)cc1 -16.1%
CC(C)(C)c1ccccc1NC(=O)CN1C(=O)NC2(CCCC2)C1=O 9.67%
O=C(Nc1ccccc1N1CCOCC1)c1ccc(OCc2cscn2)cc1 3%
Cc1ccc(C)c(N2CCN(C(=O)CCCCCn3c(=S)[nH]c4ccc(N5CCOCC5)cc4c3=O)CC2)c1 13.3%
CCN(CC)CC(=O)Nc1nn(-c2ccccc2)nc1C(N)=O 3.8%
O=C(NCc1ccccc1)C1=C[C@@H](c2ccc(C(F)(F)F)cc2)C[C@@H](OCc2ccc(CO)cc2)O1 4.63%
COC(=O)C(=Nc1ccccc1)/C(C(=O)C(=O)N(C)c1ccccc1)=C(\O)c1ccc(Cl)cc1 3.12%

— PubChem BioAssay AID1875 (Broad Institute, 2009)
